The target in assay [1] is Solute carrier family 12 member 5 (Homo sapiens) (UniProt Q9H2X9). Nature of the assay: KCC2 modulators in sodium-free buffer, confirmation, cell-based, HEK293 KCC2, thallium flux, secondary assay (AID 1713;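 active means thallium flux slope above the same plate's solvent-only control mean plus 3 SD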). As to conditions: FluoZin2 fluorescence, at 10 µM, stronger effect = higher value.
A further assay can be described thus: PubChem AID 1714.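 Further: raw slope of fluorescence over initial fluorescence between 10 and 20 s after thallium.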 Particulars: HEK293-KCC2 + bumetanide/ouabain, thallium flux FluoZin2; at 10 µM; stronger effect = higher value.
Assay [2] has as its target Solute carrier family 12 member 5 (Homo sapiens) (UniProt Q9H2X9). The assay is described as follows: KCC2 modulators without ouabain present, confirmation, cell-based, HEK293 KCC2, thallium flux, FluoZin2, secondary assay 2 (AID 1715;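 active means thallium flux slope more than 3 SD above or below the plate's solvent-only control mean, mostly below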;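 further: raw slope with 0.1% DMSO as baseline and bumetanide as block control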). Particulars: HEK293-KCC2, thallium flux FluoZin2 fluorescence; at 10 µM; actives lie on both sides; F/F0 rise rate, 10–20 s post-thallium.

Assay [3] in a line: thallium flux modulation in parental HEK cells, confirmation, counter-screen for KCC2 modulator project, cell-based, counterscreen 1 (AID 1716;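 active means thallium flux rate significantly above the same plate's solvent-only control wells, beyond their mean plus 3 SD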). As to conditions: HEK293 parental cells, thallium flux FluoZin2, ouabain; at 10 µM; baseline-ratio fluorescence slope, 10–20 s after thallium.
Assay [4] deals with Solute carrier family 12 member 5 (Homo sapiens) (UniProt Q9H2X9). The assay is described as follows: KCC2 inhibitors and activators, ouabain retest, confirmation, HEK-KCC2 cells (AID 1717;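 active means thallium flux slope beyond 3 SD from same-plate DMSO control mean in most replicates, usually higher, sometimes lower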;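 further: slope of initial-normalized fluorescence between seconds 10 and 20 after thallium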). As to conditions: HEK293-KCC2, thallium flux FluoZin2 fluorescence, at 10 µM, bidirectional: low = inhibitor, high = activator.
Assay [5] in a line: native HEK Tl+ uptake effects, second counter-screen – HEK cells, counterscreen 2, counter-screen for KCC2 modulator project, confirmation (AID 1718;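 active means thallium flux slope above the same plate's solvent-control mean plus 3 SD in both duplicate wells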;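 further: run without ouabain in cells lacking the KCC2 cotransporter; slope of fluorescence scaled to its starting value between 10 and 20 s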). Particulars: HEK293 parental, thallium flux FluoZin-2 fluorescence slope; at 10 µM. Background: Counterscreens check selectivity or assay interference.

The other results are listed elsewhere or left out. Records with an inconclusive call do not appear. Unmarked numbers belong to inactive results. Active and inactive are the calls of the source.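 How the source made its calls, unless noted: active means thallium entry rate above the same plate's blocked-transporter control wells by more than 3 SD; inconclusive means the two repeat wells disagree; inactive means the rest.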

Solute carrier family 12 member 5 (Homo sapiens), sequence (Q9H2X9 whole entry, looked up): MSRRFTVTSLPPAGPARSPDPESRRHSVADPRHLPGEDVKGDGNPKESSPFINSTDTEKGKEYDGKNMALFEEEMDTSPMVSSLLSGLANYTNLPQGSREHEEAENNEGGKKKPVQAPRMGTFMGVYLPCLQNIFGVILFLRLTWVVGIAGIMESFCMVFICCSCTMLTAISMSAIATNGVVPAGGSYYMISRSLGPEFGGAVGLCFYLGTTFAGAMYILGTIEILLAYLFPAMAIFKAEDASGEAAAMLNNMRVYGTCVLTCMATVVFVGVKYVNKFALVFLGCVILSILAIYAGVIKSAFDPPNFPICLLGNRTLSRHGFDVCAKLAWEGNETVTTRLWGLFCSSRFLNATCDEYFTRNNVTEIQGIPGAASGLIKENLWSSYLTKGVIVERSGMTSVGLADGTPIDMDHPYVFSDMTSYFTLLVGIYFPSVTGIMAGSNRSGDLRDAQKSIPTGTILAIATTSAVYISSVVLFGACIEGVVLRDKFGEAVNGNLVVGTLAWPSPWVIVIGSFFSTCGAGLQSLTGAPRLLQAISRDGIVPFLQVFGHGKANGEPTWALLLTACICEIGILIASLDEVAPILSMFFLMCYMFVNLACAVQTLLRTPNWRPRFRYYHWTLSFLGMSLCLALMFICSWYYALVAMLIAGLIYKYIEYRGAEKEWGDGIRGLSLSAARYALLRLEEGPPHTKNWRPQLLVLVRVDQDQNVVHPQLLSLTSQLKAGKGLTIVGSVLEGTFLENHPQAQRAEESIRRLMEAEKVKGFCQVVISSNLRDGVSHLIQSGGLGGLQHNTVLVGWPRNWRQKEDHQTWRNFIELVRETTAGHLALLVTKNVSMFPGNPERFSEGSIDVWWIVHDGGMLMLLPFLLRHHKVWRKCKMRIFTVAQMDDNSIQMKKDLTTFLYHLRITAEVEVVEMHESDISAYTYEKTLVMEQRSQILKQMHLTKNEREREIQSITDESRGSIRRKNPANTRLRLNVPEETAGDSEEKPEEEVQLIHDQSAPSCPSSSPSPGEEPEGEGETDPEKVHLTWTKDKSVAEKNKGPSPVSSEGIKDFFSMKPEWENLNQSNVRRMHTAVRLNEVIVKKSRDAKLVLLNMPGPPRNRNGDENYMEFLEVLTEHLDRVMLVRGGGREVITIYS

With `O=[N+]([O-])c1c(NCCO)cc(Sc2nc3ccccc3s2)c2nonc12`, the normalised thallium flux (F/F0 slope) in assay [1] is 0.0147 (active). For the same compound, the normalized thallium flux in “PubChem AID 1714” is 0.0297 (active); in assay [2] it was 0.0332. Further, the thallium flux rate (normalised fluorescence) in assay [3] was 0.0134 (active). In addition, in assay [4], the raw Tl+ flux slope (below DMSO = inhibition, above = activation) is 0.0556 (active). For the same compound, in assay [5], the thallium flux slope is 0.0128 (active).

For `O=C(COC(=O)c1cc([N+](=O)[O-])ccc1NCc1ccccc1)NC1CCCCC1`, the normalised thallium flux (F/F0 slope) in assay [1] was 0.00664. Also, the normalized thallium flux in the assay “PubChem AID 1714” is 0.00478; in assay [2] it was 0.0252 (active). In assay [3], the thallium flux rate (normalised fluorescence) is 0.00762. Also, the raw Tl+ flux slope (below DMSO = inhibition, above = activation) in assay [4] is 0.0168 (active). Also, the thallium flux slope in assay [5] was 0.0115.

`COc1ccc(-c2nc(CS(=O)CC(=O)N3CCc4ccccc4C3)c(C)o2)cc1` (stereo not given): the normalised thallium flux (F/F0 slope) in assay [1] is 0.00722. In addition, the normalized thallium flux was 0.00429 in the assay “PubChem AID 1714” and 0.0225 (active) in assay [2]. In addition, the thallium flux rate (normalised fluorescence) in assay [3] was 0.00707. Moreover, the raw Tl+ flux slope (below DMSO = inhibition, above = activation) in assay [4] was 0.0124 (active). Also, the thallium flux slope in assay [5] is 0.00907.

As to `CSc1sc(C(=O)NNC(=O)c2ccc(Cl)cc2)c2c1C=CCC2`, the normalised thallium flux (F/F0 slope) in assay [1] was 0.0166 (active). Further, the normalized thallium flux in the assay “PubChem AID 1714” was 0.0484 (active); in assay [2], 0.0343. Besides, the thallium flux rate (normalised fluorescence) in assay [3] was 0.0305 (active). Further, the raw Tl+ flux slope (below DMSO = inhibition, above = activation) in assay [4] was 0.0333 (active). Further, the thallium flux slope in assay [5] was 0.0136 (active).

Consider `CC(=O)NNc1cc(=O)c2c(=O)n(C)c(=O)n(C)c2[nH]1`, for which, in assay [1], the normalised thallium flux (F/F0 slope) was 0.0167. Besides, the normalized thallium flux in “PubChem AID 1714” was 0.00524; in assay [2], 0.0281. Also, the thallium flux rate (normalised fluorescence) in assay [3] was 0.00797. In addition, the raw Tl+ flux slope (below DMSO = inhibition, above = activation) in assay [4] was 0.0159. Further, the thallium flux slope in assay [5] was 0.0112.

`CCC(C)Cn1c(O)cc2nn(-c3nc4ccccc4s3)c(=O)c-2c1C` (stereo not given): the normalised thallium flux (F/F0 slope) in assay [1] was 0.00617. Besides, the normalized thallium flux was 0.0393 (active) in the assay “PubChem AID 1714” and 0.0456 (active) in assay [2]. In addition, the thallium flux rate (normalised fluorescence) in assay [3] is 0.0308 (active). Further, the raw Tl+ flux slope (below DMSO = inhibition, above = activation) in assay [4] was 0.0409 (active). For the same compound, in assay [5], the thallium flux slope was 0.0328 (active).

Turning to `O=C(CN(c1cccc(Cl)c1)S(=O)(=O)c1ccccc1)NN=C1CCCC1`, the normalised thallium flux (F/F0 slope) in assay [1] is 0.0069. In addition, the results for the normalized thallium flux (in “PubChem AID 1714”; in assay [2]) were 0.00505 and 0.0271, respectively. Further, the thallium flux rate (normalised fluorescence) in assay [3] is 0.00791. Further, the raw Tl+ flux slope (below DMSO = inhibition, above = activation) in assay [4] was 0.0178. Also, the thallium flux slope in assay [5] was 0.00991.

In the case of `CN(C)c1nc(=Nc2cccc(Cl)c2)ss1`, in assay [1], the normalised thallium flux (F/F0 slope) is 0.0466 (active). Further, the normalized thallium flux was 0.104 (active) in “PubChem AID 1714” and 0.0563 (active) in assay [2]. The thallium flux rate (normalised fluorescence) in assay [3] is 0.0721 (active). Besides, the raw Tl+ flux slope (below DMSO = inhibition, above = activation) in assay [4] was 0.0696 (active). Moreover, in assay [5], the thallium flux slope was 0.0487 (active).

For the compound `S=c1ccc2ccccc2[nH]1`, the normalised thallium flux (F/F0 slope) in assay [1] is 0.0228 (active). Besides, the normalized thallium flux in the assay “PubChem AID 1714” was 0.0237 (active); in assay [2] it was 0.0335. The thallium flux rate (normalised fluorescence) in assay [3] is 0.0196 (active). In assay [4], the raw Tl+ flux slope (below DMSO = inhibition, above = activation) is 0.0247 (active). The thallium flux slope in assay [5] was 0.0209 (active).

In the case of `CCCCn1c(=S)[nH]c2ccccc2c1=O`, in assay [1], the normalised thallium flux (F/F0 slope) is 0.05 (active). Besides, the normalized thallium flux was 0.179 (active) in “PubChem AID 1714” and 0.0834 (active) in assay [2]. Besides, the thallium flux rate (normalised fluorescence) in assay [3] was 0.114 (active). Besides, the raw Tl+ flux slope (below DMSO = inhibition, above = activation) in assay [4] was 0.145 (active). In assay [5], the thallium flux slope was 0.0577 (active).

Consider `COc1cc(NC(=O)c2ccccc2NS(=O)(=O)c2ccc(Cl)s2)cc(OC)c1`, for which the normalised thallium flux (F/F0 slope) in assay [1] is 0.00642. In addition, the values for the normalized thallium flux (in “PubChem AID 1714”; in assay [2]) were 0.00732 and 0.0336, respectively. In addition, in assay [3], the thallium flux rate (normalised fluorescence) is 0.00377. In assay [4], the raw Tl+ flux slope (below DMSO = inhibition, above = activation) was 0.0161 (active). Further, the thallium flux slope in assay [5] was 0.0111.

For `O=C(COC(=O)c1ccc(Oc2ccccc2)cc1)Nc1nnc(-c2ccccc2)o1`, in assay [1], the normalised thallium flux (F/F0 slope) was 0.00704. In addition, the normalized thallium flux in “PubChem AID 1714” was 0.0517 (active); in assay [2], 0.0474 (active). Further, in assay [3], the thallium flux rate (normalised fluorescence) was 0.0357 (active). Further, the raw Tl+ flux slope (below DMSO = inhibition, above = activation) in assay [4] is 0.0424 (active). Besides, the thallium flux slope in assay [5] is 0.0346 (active).

`O=C(NC(=S)N1CCc2ccccc21)c1ccco1`: in assay [1], the normalised thallium flux (F/F0 slope) was 0.00899 (active). The results for the normalized thallium flux (in the assay “PubChem AID 1714”; in assay [2]) were 0.0451 (active) and 0.0395 (active), respectively. Also, in assay [3], the thallium flux rate (normalised fluorescence) was 0.0311 (active). In addition, the raw Tl+ flux slope (below DMSO = inhibition, above = activation) in assay [4] was 0.0407 (active). Moreover, in assay [5], the thallium flux slope is 0.0243 (active).

Consider `COC(=O)c1cccnc1NC(=S)NC(C)C`, for which the normalised thallium flux (F/F0 slope) in assay [1] was 0.0244 (active). Also, the normalized thallium flux in “PubChem AID 1714” is 0.0413 (active); in assay [2], 0.0368. In assay [3], the thallium flux rate (normalised fluorescence) is 0.035 (active). In addition, the raw Tl+ flux slope (below DMSO = inhibition, above = activation) in assay [4] was 0.0394 (active). The thallium flux slope in assay [5] is 0.0178 (active).

For `CCOc1ccccc1C1CC(c2ccc(Cl)cc2)Nc2nc(N)nn21` (stereo not given), the normalised thallium flux (F/F0 slope) in assay [1] is 0.0061. The normalized thallium flux in the assay “PubChem AID 1714” was 0.00475; in assay [2], 0.0277. The thallium flux rate (normalised fluorescence) in assay [3] is 0.00745. Moreover, the raw Tl+ flux slope (below DMSO = inhibition, above = activation) in assay [4] is 0.0177. Moreover, in assay [5], the thallium flux slope was 0.00975.

In the case of `Oc1ccccc1/C=N/n1c(-c2cccs2)n[nH]c1=S`, the normalised thallium flux (F/F0 slope) in assay [1] is 0.02 (active). The normalized thallium flux in the assay “PubChem AID 1714” was 0.0602 (active); in assay [2], 0.0326. In addition, in assay [3], the thallium flux rate (normalised fluorescence) is 0.0173 (active). Also, the raw Tl+ flux slope (below DMSO = inhibition, above = activation) in assay [4] is 0.0288 (active). Moreover, the thallium flux slope in assay [5] is 0.0224 (active).

Take `COc1ccc(Oc2c(Cl)cnn(-c3ccccc3)c2=O)cc1`: in assay [1], the normalised thallium flux (F/F0 slope) was 0.00949. For the same compound, the figures for the normalized thallium flux (in the assay “PubChem AID 1714”; in assay [2]) were 0.0065 and 0.0314, respectively. Besides, the thallium flux rate (normalised fluorescence) in assay [3] is 0.00741. For the same compound, the raw Tl+ flux slope (below DMSO = inhibition, above = activation) in assay [4] is 0.0166 (active). Besides, the thallium flux slope in assay [5] was 0.00996.

On to `O=C(Nc1nc2c(F)cc(F)cc2s1)C1COc2ccccc2O1` (stereo not given), for which the normalised thallium flux (F/F0 slope) in assay [1] is 0.017 (active). Besides, the normalized thallium flux is 0.0963 (active) in the assay “PubChem AID 1714” and 0.0398 in assay [2]. Besides, the thallium flux rate (normalised fluorescence) in assay [3] was 0.0378 (active). For the same compound, the raw Tl+ flux slope (below DMSO = inhibition, above = activation) in assay [4] is 0.0383 (active). For the same compound, the thallium flux slope in assay [5] was 0.0155 (active).

Turning to `COc1ccc(C(=O)NC2(C(F)(F)F)NC(=O)N(CCCc3ccccc3)C2=O)c(OC)c1OC` (stereo not given), in assay [1], the normalised thallium flux (F/F0 slope) was 0.00692. Also, the results for the normalized thallium flux (in “PubChem AID 1714”; in assay [2]) were 0.00586 and 0.0307, respectively. The thallium flux rate (normalised fluorescence) in assay [3] is 0.00683. For the same compound, the raw Tl+ flux slope (below DMSO = inhibition, above = activation) in assay [4] was 0.0134 (active). Moreover, in assay [5], the thallium flux slope was 0.0109.

With `O=C(N/N=C/c1coc2ccccc2c1=O)c1cc2ccccc2o1`, in assay [1], the normalised thallium flux (F/F0 slope) was 0.0123. Also, the normalized thallium flux in “PubChem AID 1714” is 0.0194 (active); in assay [2], 0.0374. Further, in assay [3], the thallium flux rate (normalised fluorescence) was 0.0141 (active). Further, the raw Tl+ flux slope (below DMSO = inhibition, above = activation) in assay [4] was 0.0271 (active). Further, the thallium flux slope in assay [5] was 0.0106.

For the origin of these results see PubChem BioAssay.
